Several values for one entry are separate records, joined by “and”; a condition that tells them apart may be missing. Equal values may be shown once.

This test in a line: EMT-state selective cytotoxicity in co-culture – imaging, PC-3E GFP, TEM4-18 mCherry, primary screen (AID 1345086).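 Further: cells exposed to compound for 72 h before imaging.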 The settings on record: PC-3E GFP / TEM4-18 mCherry co-culture, imaging cell counts; measured here: epithelial PC-3E GFP cell survival; at 1 µM.
In turn, `C[C@]12CCC(=O)C=C1CCC1C2CC[C@@]2(C)C1CC[C@H]2O` (stereo partly specified) showed a normalised cell number of 0.92.

The compound `C[C@@H]1CC[C@@]2(OC1)OC1C(O)C3C4CC[C@H]5C[C@H](O[C@@H]6O[C@H](CO)[C@H](O[C@@H]7O[C@H](CO)[C@@H](O)[C@H](O[C@@H]8OC[C@@H](O)[C@H](O)[C@H]8O)[C@H]7O[C@@H]7O[C@H](CO)[C@H](O)[C@H](O[C@@H]8O[C@H](CO)[C@@H](O)[C@H](O)[C@H]8O)[C@H]7O)[C@H](O)[C@H]6O)[C@H](O)C[C@]5(C)C4CC[C@]3(C)C1[C@@H]2C` (stereo partly specified) had a normalised cell number of 0.9.

`CC[C@H](C)/C=C(C)/C=C/C1=CC2=C(Cl)C(=O)[C@](C)(OC(C)=O)C(=O)C2=CO1` showed a normalised cell number of 0.96.

On to `C[C@]12CCC3C(CC[C@@H]4CC(=O)CC[C@]34C)C1CCC2=O` (stereo partly specified), for which the normalised cell number is 0.88.

`O=[N+]([O-])c1ccc(CN2CCNCC2)cc1` came in with a normalised cell number of 1.45.

`O=C(O)COc1ccc(O)cc1` showed a normalised cell number of 1.09.

Compound `C[C@]12CCC3C(CC[C@H]4C[C@H](O)CC[C@]34C)C1CCC2=O` (stereo partly specified) showed a normalised cell number of 0.84.

`C[C@H]1COc2c(N3CCNCC3)c(F)cc3c(=O)c(C(=O)O)cn1c23` gave a normalised cell number of 1.08.

Regarding `CN(CCC(N)CC(=O)N[C@H]1C=CC(n2ccc(N)nc2=O)O[C@@H]1C(=O)O)C(=N)N` (stereo partly specified), the normalised cell number amounted to 1.2.

The compound `CCN1C[C@]2(OC(=O)c3ccccc3NC(C)=O)CCC(OC)[C@]34C1[C@@H](CC23)[C@@]1(O)CC(OC)[C@H]2CC4C1(O)[C@H]2OC` (stereo partly specified) registered a normalised cell number of 0.94.

For the compound `COc1cc(O)c2c(=O)oc3cc(O)cc(C)c3c2c1`, the normalised cell number stood at 1.19.

In the case of `C[N+]12CC[C@@]34c5ccccc5N5C(=O)CC6OCC=C(C1)[C@@H](CC32)[C@@H]6C54` (stereo partly specified), the normalised cell number stood at 0.95.

Compound `CC1(C)C(=O)C=C[C@@]2(C)C1C[C@@H](O)[C@]1(C)C2CC[C@@]2(C)[C@H](c3ccoc3)OC(=O)[C@H]3O[C@]321` (stereo partly specified) yielded a normalised cell number of 0.88.

For the compound `CCC(C)C(=O)O[C@@H]1C[C@@]2(C)[C@H](c3ccoc3)OC(=O)CC23OC2(C)OC34[C@H](OC(=O)C(C)C)C3(O)[C@@H](OC(=O)C5(C)OC5C)[C@@]5(C)C[C@]3(O)[C@@](C)([C@H]5CC(=O)OC)C14O2` (stereo partly specified), the normalised cell number is 0.98.

For `CCC(C)C1C(=O)OC(C(C)C)C(=O)N(C)C(C(C)C)C(=O)OC(C(C)C)C(=O)N(C)C(C(C)C)C(=O)OC(C(C)C)C(=O)N1C` (stereo unspecified), the normalised cell number is 1.02 and 0.67.

Turning to `C[C@@H]1CC[C@@]2(NC1)OC1CC3C4CC=C5C[C@@H](O)CC[C@]5(C)C4CC[C@]3(C)C1[C@@H]2C` (stereo partly specified), the normalised cell number worked out at 1.11.

`NCCc1c[nH]c2ccc(O)cc12` gave a normalised cell number of 0.95.

As for `C[C@H]1OC(O[C@H]2[C@@H](O)CC(O[C@H]3[C@@H](O)C[C@H](O[C@H]4CC[C@]5(C)C6CC[C@]7(C)[C@@H](C8=CC(=O)OC8)[C@@H](O)C[C@]7(O)[C@@H]6CC[C@@H]5C4)O[C@@H]3C)O[C@@H]2C)C[C@H](O)C1O` (stereo partly specified), the normalised cell number was 0.21.

`C[C@]12CCC3C(CC[C@H]4C[C@@H](O)CC[C@]34C)C1CCC2=O` (stereo partly specified): the normalised cell number came to 1.2.

As to `COc1cc([C@@H]2c3cc4c(cc3[C@H](OC(C)=O)C3COC(=O)[C@@H]32)OCO4)cc(OC)c1OC` (stereo partly specified), the normalised cell number is 0.2.

Turning to `C[C@@H]1CC(Cl)CC[C@H]1C(=O)OC(C)(C)C` (stereo partly specified), the normalised cell number is 1.09.

In turn, `C[C@]12CC[C@H](O)C[C@H]1CCC1C2CC[C@]2(C)[C@@H](C3=CC(=O)OC3)[C@@H](O)C[C@]12O` (stereo partly specified) yielded a normalised cell number of 0.91.

For `C/C1=C\[C@@H](C)C/C=C/[C@H]2[C@@H]3O[C@]3(C)[C@@H](C)[C@H]3[C@H](Cc4c[nH]c5ccccc45)NC(=O)[C@]32C(=O)/C=C/C(=O)[C@@H]1O`, the normalised cell number came out at 1.11.

Compound `c1ccc(S[C@@H]2OC3COC(c4ccccc4)OC3[C@H]3NC32)cc1` (stereo partly specified) showed a normalised cell number of 1.08.

Consider `COc1cc2c(cc1OC)[C@@]13CCN4CC5=CCOC6CC(=O)N2C1[C@H]6[C@H]5C[C@H]43` (stereo partly specified), for which the normalised cell number is 1.05 and 0.91.

For `C[N+]12CC(C[C@H]1c1cccnc1)C2`, the normalised cell number stood at 1.14.

As for `COC[C@]12CN(C=O)C3[C@@H]4[C@H](OC)C1[C@]3(C1CC3(O)C(OC)C(O)C4(OC(C)=O)C1C3OC(=O)c1ccccc1)[C@@H](OC)C[C@H]2O` (stereo partly specified), the normalised cell number came out at 1.06.

`CC(C)[C@@H]1CC[C@](O)(CCl)[C@@H]2C(=O)OCC(C(=O)O)=C[C@H]21`: the normalised cell number came to 1.

In turn, `CC1CC[C@]2(NC1)O[C@H]1CC3C4CC[C@H]5C[C@@H](O)CC[C@]5(C)C4CC[C@]3(C)[C@H]1[C@@H]2C` (stereo partly specified) yielded a normalised cell number of 1.1.

Turning to `CC[C@H]1CN2CCC1C[C@@H]2[C@H](O)c1ccnc2ccc(OC)cc12` (stereo partly specified), the normalised cell number was found to be 1.22.

Consider `C[CH2][Hg+].O=C([O-])c1ccccc1[S-].[Na+]`, for which the normalised cell number was found to be 0.18.

The record behind these values is PubChem BioAssay.
